# G9a inh: qHTS Assay for Inhibitors of Histone Lysine Methyltransferase G9a; G9a H3K9 monomethylation, AlphaScreen, 2 h; 350,000 tested, 8.8% active; Histone-lysine N-methyltransferase EHMT2 (Homo sapiens), Q96KQ7; Potency, µM (series often up to 102 µM), hits mostly inhibitors; note: nearly all actives have a fitted effect of over 75% in size
# Target sequence (Q96KQ7 913-1193 limits assumed): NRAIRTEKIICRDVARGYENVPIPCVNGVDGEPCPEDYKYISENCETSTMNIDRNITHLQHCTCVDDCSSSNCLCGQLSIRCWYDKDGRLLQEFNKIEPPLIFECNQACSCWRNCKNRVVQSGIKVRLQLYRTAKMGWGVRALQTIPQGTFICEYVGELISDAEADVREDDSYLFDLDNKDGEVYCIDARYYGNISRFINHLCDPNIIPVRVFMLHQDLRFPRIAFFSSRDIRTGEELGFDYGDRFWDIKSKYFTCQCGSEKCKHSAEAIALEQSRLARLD
#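 Compounds were preincubated with 20 nM G9a for 15 min, after which biotinylated H3K9 peptide (500 nM) and SAM (20 uM) started a 2 h room-temperature reaction. Monomethylated product was quantified by antibody-based AlphaScreen chemiluminescence.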
# BAZ2B block: qHTS Assay for Inhibitors of BAZ2B; Bromodomain adjacent to zinc finger domain protein 2B (Homo sapiens), Q9UIF8; Potency, µM (series often up to 114 µM), actives largely listed as inhibitors; 360,000 tested, 4.4% active; AlphaScreen BAZ2B-H3K14Ac peptide displacement; note: nearly all actives have a fitted effect of over 60% in size
#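 In this displacement format the biotinylated H3(5-23) peptide acetylated at Lys14 serves as ligand at 50 nM, with BAZ2B at 50 nM in PBS pH 7.4 containing 0.01% Tween-20. Donor and acceptor beads are 10 ug/mL final.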
# HP1b chromo inh: HTS for Inhibitors of HP1-beta Chromodomain Interactions with Methylated Histone Tails | Chromobox protein homolog 1 (Homo sapiens), P83916 | AlphaScreen HP1-beta / biotin-H3K9me3 peptide binding | Potency, µM (highest dose often 114 µM), hits mostly inhibitors | 390,000 tested, 0.56% active; note: nearly all actives have a fitted effect of over 70% in size
# Target sequence (P83916 whole entry, looked up): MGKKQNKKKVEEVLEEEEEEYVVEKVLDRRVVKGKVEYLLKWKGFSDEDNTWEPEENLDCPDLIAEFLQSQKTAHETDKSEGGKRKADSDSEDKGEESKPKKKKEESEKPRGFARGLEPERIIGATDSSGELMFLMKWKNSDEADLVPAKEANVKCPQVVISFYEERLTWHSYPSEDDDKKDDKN
#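 HP1-beta protein (50 nM final) preincubated 30 min at room temperature with biotinylated H3(1-18)K9me3 peptide (50 nM) in PBS pH 7.4, 0.01% Tween-20, then compound added for 30 min. AlphaScreen streptavidin donor/nickel chelate acceptor beads (10 ug/mL final), 30 min dark, luminescence read.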
# JMJD2A Tudor inh: qHTS Assay for Inhibitors of JMJD2A-Tudor Domain | 390,000 tested, 4.4% active | Lysine-specific demethylase 4A (Homo sapiens), O75164 | Potency, µM (highest dose often 114 µM), actives largely listed as inhibitors | AlphaScreen JMJD2A-Tudor / H3K4me3 peptide binding; note: nearly all actives have a fitted effect of over 50% in size
# L3MBTL1 inh: qHTS Assay for the Inhibitors of L3MBTL1; Lethal(3)malignant brain tumor-like protein 1 (Homo sapiens), Q9Y468; AlphaScreen L3MBTL1–H3K9me1 peptide binding; Potency, µM (top dose mostly 57.1 µM), usual class: inhibitors; 230,000 tested, 0.66% active; AID 485360, 2010; note: nearly all actives have a fitted effect of over 60% in size
#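 AlphaScreen assay: L3MBTL1 (50 nM final) was preincubated 30 min at room temperature with biotinylated H3(1-15)K9me1 peptide (75 nM final), then 30 min with library compounds; streptavidin donor and nickel chelate acceptor beads (10 ug/mL final) added, 30 min dark.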
# Sfp inh: qHTS Assay for Inhibitors of Bacillus subtilis Sfp phosphopantetheinyl transferase (PPTase); 4'-phosphopantetheinyl transferase ffp (Bacillus subtilis), Q9F4F7; Biochemical Sfp PPTase activity, qHTS; Potency, µM, hits mostly inhibitors; 310,000 tested, 3.5% active;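 note: the enzyme is Sfp with the accession as filed and its product quenches rhodamine fluorescence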
#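 After 15 min at room temperature with compound, 15 nM Sfp received 5 uM rhodamine-CoA plus 12.5 uM BHQ-2-ybbR (50 mM Hepes pH 7.6, 10 mM MgCl2). Rate came from the fluorescence difference over 30 min, ex 525/em 598 nm.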
# A number is an active result; 0 = inactive; ? = inconclusive; - = no result shown; [ ] = remark or other dose. Only some compounds are listed: those with a hit (about 12% of all), similar ones and a draw of the others. Calls come from the whole dose curve; as a rule, active = well fitted curve in the direction sought with a large enough effect; inconclusive = small, poorly fitted or top-dose-only effect, or another doubt; inactive = no such curve, though single readings can be large; an effect the other way counts as inactive or inconclusive.
SMILES,G9a inh,BAZ2B block,HP1b chromo inh,JMJD2A Tudor inh,L3MBTL1 inh,Sfp inh
Cc1nc(C)c(C(=O)O)c(-c2ccsc2)c1C(=O)O,50µM,0,0,0,-,0
COc1ccccc1NC(=O)c1ccc(NC(=O)CSc2nc(N)cc(=O)[nH]2)cc1,0,0,0,0,0,-
Cc1ccc(NC(=O)Cn2cc(S(=O)(=O)c3ccc(C)cc3)c(=O)c3cc4c(cc32)OCO4)cc1,0,0,0,0,-,-
O=C(/C=C/c1ccc(S(=O)(=O)N2CCOCC2)cc1)OCC(=O)c1ccc([N+](=O)[O-])cc1,?,?,0,0,-,0
O=C(O)c1ccc(-c2nc3ccccc3[nH]2)cc1,0,0,0,0,0,0
CC(C)(C)c1nc(SCC(=O)c2ccccc2)c2ccccc2n1,0,0,0,0,0,?
COC(=O)C(C(=O)OC)C1O[C@@]23COCCC2(C)C3c2ccccc21 (stereo partly specified),-,-,-,-,-,0
CC1=CC(C)(C)NC(=S)N1c1ccccc1C,0,?,0,0,-,0
CCOC(=O)C1CCN(C2=NC(=O)/C(=C/c3ccccc3OC)S2)CC1,0,0,0,0,-,0
Cc1cc([N+](=O)[O-])nn1CC(=O)NCCCN1CCOCC1,0,0,0,0,-,0
O=C(CSc1nnc(-c2ccco2)o1)N1CCCCC1,0,0,0,0,-,0
Cc1ccc(C(=O)C2=C(O)C(=O)N(Cc3ccco3)C2c2cccc(Br)c2)o1 (stereo unspecified),?,?,0,?,-,56µM
CC(C)(C)NC(=O)COc1ccc(CNCc2cccnc2)cc1,0,?,0,89µM,0,0
CC(=O)Nc1ccc(NC(=S)NC(=O)C2CCCC2)cc1,0,0,0,0,-,0
O=C(N/N=C/c1ccccn1)c1cc(C2CC2)[nH]n1,?,11µM,0,56µM,0,0
COc1ccc(N2CCN(C(=O)COC(=O)CSc3ccccc3)CC2)cc1,16µM,?,0,?,0,-
CCOc1ccc(CCNC(=O)c2cc3c(s2)CS(=O)(=O)C3)cc1OCC,0,0,0,0,-,0
COc1ccc(-c2nc3scc(CCNC(=O)c4cc(OC)cc(OC)c4)n3n2)cc1,0,0,0,0,-,-
Cc1ccc2c(=O)c(C(=O)c3ccc(F)cc3)cn(CC(=O)NCc3ccco3)c2n1,50.1µM,50.1µM,0,?,-,0
CC/C(C)=N/Oc1nc(C)cc(C)n1,-,0,0,0,0,0
CC(=O)N(c1ccc(C)cc1)S(=O)(=O)c1ccc(Cl)cc1,0,0,0,0,0,0
NNC(=S)NC1CCCCCCCCCCC1,-,32µM,0,?,0,0
CN(Cc1cnccn1)C(=O)C1CCC(=O)N(CCc2ccccc2)C1 (stereo unspecified),0,0,0,0,-,0
COc1cc(NS(=O)(=O)c2ccc(NC(=S)NC(=O)/C=C/c3ccco3)cc2)ncn1,?,0,?,18µM,?,0
Cc1ccccc1-n1nc2c(c1NC(=O)c1ccc(Br)o1)CSC2,44.7µM,0,0,?,0,?
SMILES,G9a inh,BAZ2B block,HP1b chromo inh,JMJD2A Tudor inh,L3MBTL1 inh,Sfp inh
COc1cc2c(cc1OC)C1=C(C#N)CCC(=O)N1CC2,0,0,0,0,0,0
CSC1=C(C#N)C(CC(C)C)C2=C(CCCC2=O)N1 (stereo unspecified),0,0,0,0,0,0
CC12CC3CC(C)(C1)CC(C(=O)Nc1nn[nH]n1)(C3)C2,35µM,?,0,20µM,0,0
CCCCCC(=O)NC(NC(=S)NC1CCS(=O)(=O)C1)C(Cl)(Cl)Cl (stereo unspecified),25.1µM,0,0,0,?,0
O=C(NCC1COc2ccccc2O1)c1cc(S(=O)(=O)N2CCOCC2)ccc1F (stereo unspecified),22µM,0,0,0,0,-
O=C(Nc1ccc(F)cc1F)c1csc(-c2ccncc2)n1,0,0,0,0,0,0
CN1CCN(c2ccc(S(=O)(=O)N3CCCCC3)cc2NC(=O)COc2cccc(Cl)c2)CC1,40µM,?,0,?,0,-
Cc1csc(NC(=O)c2cc(-c3ccccc3)nc3ccccc23)n1,70.8µM,0,0,0,0,0
COc1ccc(N2CCN(C(=O)CSc3nc(C)cs3)CC2)cc1,45µM,0,0,0,0,-
O=C(O)c1ccc(/C=N/n2cc(-c3ccccc3)[nH]c2=S)cc1,-,0,0,2.8µM,0,18µM
CC(=O)Nc1ccc(N=NN2CCOCC2)cc1,8.9µM,0,?,0,-,0
COc1ccc(-n2c(/C=C/c3cc(OC)c(OC)cc3OC)nc3cc4ccccc4cc3c2=O)cc1Cl,0,28.2µM,0,?,-,-
Cc1ccc(NS(=O)(=O)c2cc([N+](=O)[O-])ccc2NNC(=S)Nc2cc(C)ccc2C)c(C)c1,2.5µM,32µM,?,40µM,?,0
Cc1ccc(S(=O)(=O)NCc2n[nH]c(=S)n2C)cc1,32µM,0,0,7.9µM,0,0
Cc1oc(C(C)(C)C)cc1C(=O)Nc1ccc(N2CCOCC2)cc1,45µM,0,0,0,0,0
COc1cccc(C2=NN(S(C)(=O)=O)C(c3cccs3)C2)c1 (stereo unspecified),-,0,0,0,0,0
COc1ccc(NC(=O)Cn2cnc3c(nc4n3CCCCC4)c2=O)c(OC)c1,0,0,0,0,-,-
O=C(c1ccco1)N1CCN(C(=O)c2ccc(-c3cccc(C(F)(F)F)c3)o2)CC1,0[0.501 µM],?,0,0,0,-
CN(C)S(=O)(=O)c1cc(NC(=O)COC(=O)/C=C/c2ccco2)ccc1Cl,?,?,?,56µM,-,?
COc1ccc(-c2csc(/C(C#N)=C(\O)CSc3nccn3C)n2)cc1OC,44.7µM,50.1µM,0,0,?,?
CCC(=O)Nc1ccc(C(=O)COC(=O)CCN2C(=O)C3CC=CCC3C2=O)cc1 (stereo unspecified),50µM,0,0,0,0,-
O=S1(=O)N=C(Oc2ccccc2)c2ccccc21,0,0,0,89µM,0,0
Cc1cc(C)cc(OCC(O)CN2CCC(CN3C(=O)c4cccc5cccc(c45)C3=O)CC2)c1 (stereo unspecified),0[0.501 µM],0,0,0[11.4 µM],0,0
Cn1c(=O)c2c(nc(SCC(=O)Nc3ccc(OC(F)(F)F)cc3)n2Cc2cccc(C(F)(F)F)c2)n(C)c1=O,0,0,0,0,-,-
COc1ccc(OC)c(CC(NC(C)=O)C(=O)NC2CCN(S(=O)(=O)c3ccc(NC(C)=O)cc3)CC2)c1 (stereo unspecified),0,0,0,0,-,0
CCN(CC)CCN1C(=O)C(O)=C(C(=O)c2ccco2)C1c1ccccn1 (stereo unspecified),11µM,?,0,89µM,-,0

# Screening results as filed in PubChem.
